{
  "source": "PubChem BioAssay",
  "data": [
    {"target": "Tumor necrosis factor receptor superfamily member 10B (Homo sapiens) (UniProt O14763)", "sequence (O14763 whole entry, looked up)": "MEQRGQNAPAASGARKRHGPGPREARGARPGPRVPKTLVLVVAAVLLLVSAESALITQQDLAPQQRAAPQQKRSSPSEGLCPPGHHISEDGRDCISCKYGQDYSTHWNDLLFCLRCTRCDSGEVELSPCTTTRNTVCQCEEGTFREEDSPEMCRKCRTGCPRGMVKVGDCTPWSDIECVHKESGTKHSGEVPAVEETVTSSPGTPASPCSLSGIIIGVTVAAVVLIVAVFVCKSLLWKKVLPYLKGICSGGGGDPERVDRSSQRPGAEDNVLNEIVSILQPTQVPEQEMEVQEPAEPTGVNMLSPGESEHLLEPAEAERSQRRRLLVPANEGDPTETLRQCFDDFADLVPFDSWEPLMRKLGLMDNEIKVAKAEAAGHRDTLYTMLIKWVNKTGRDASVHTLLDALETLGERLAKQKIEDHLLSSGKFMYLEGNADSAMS", "assay": "caspase-8 TRAIL sensitization, hit retest, confirmation, cell-based, NB7+caspase-8, with/without TRAIL, luminescence panel (AID 651596)", "conditions": "NB7 neuroblastoma + caspase-8, TRAIL sensitization, luminescence viability, with TRAIL, mean of runs, at 10 µM, stronger effect = higher value; in the data active = activity above about 50%; inactive = the rest", "units": {"activity": "%"}, "values": [
      {"smiles": "Oc1ccc(-c2nnc(SCC3CCCCC3)o2)cc1", "activity": 70.1},
      {"smiles": "CCN(CC)CCn1c2c(c(SCC(=O)Nc3nc4ccc(C)cc4s3)nc1=O)CCC2", "activity": 28},
      {"smiles": "COc1cc2c3nnc(-c4ccc(F)cc4)c-3cn(Cc3ccc(C)cc3)c2cc1OC", "activity": 24.2},
      {"smiles": "COc1cc(SC)ccc1C(=O)NNC(=O)c1cc(C)oc1C", "activity": 71.4},
      {"smiles": "O=C1N(c2ccccc2)CCN1c1ccccc1", "activity": 67.2},
      {"smiles": "Cc1nc2nc(C)n(CCN3CCOCC3)c(=O)c2c(-c2cccc([N+](=O)[O-])c2)c1C(=O)CCCCCCCCCCN1CCC(c2ccccc2)(c2ccccc2)CC1", "activity": 92.6},
      {"smiles": "Cc1ccc(-c2ccccc2NC(=O)CCl)o1", "activity": 47.4},
      {"smiles": "C#CCN(C[C@@H]1[C@@H](OC(=O)NCc2ccccc2F)[C@@H](OC(=O)NCc2ccccc2F)Cn2c(=O)ccc(=O)n21)S(=O)(=O)c1ccc(C)cc1", "activity": 95},
      {"smiles": "Cc1ccccc1Nc1nc(N)c2ccccc2n1", "activity": 63.9},
      {"smiles": "O=C(CCl)Nc1ncc(S(=O)(=O)c2ccc([N+](=O)[O-])cc2)s1", "activity": 95.9},
      {"smiles": "Cc1ccc2oc(/N=C(\\N)NC(=O)C3CC3)nc2c1", "activity": 56.4},
      {"smiles": "CN(Cc1ccccc1)C(=O)c1ccc(Nc2nc(C(N)Cc3ccc(C(F)(F)F)cc3)cs2)nc1", "note": "(stereo not given)", "activity": 93},
      {"smiles": "Cc1nc2cc(NC(=O)N3c4ccccc4CC3C)ccc2n1C", "note": "(stereo not given)", "activity": 71.9},
      {"smiles": "FC(F)(F)c1cccc(CC2CN(Cc3ccccc3)Cc3ccccc3N2c2cc(Cl)cc(Cl)c2)c1", "note": "(stereo not given)", "activity": 1.05},
      {"smiles": "Nc1ccccc1C=C1Cc2ccccc2C1=O", "activity": 58.5},
      {"smiles": "c1csc(-c2nnc(-c3ccc(N4CCOCC4)cc3)o2)c1", "activity": 56.9},
      {"smiles": "Cc1ccc(S(=O)(=O)N2CCCCC2)cc1NC(=O)Cn1ncc(Cl)c(Cl)c1=O", "activity": 98.7},
      {"smiles": "CN=c1scc(C)n1/N=C/c1ccc2c(c1)OCO2", "activity": 56.7},
      {"smiles": "COc1ccccc1NC(=O)Nc1ccc2c(c1)nnn2C", "activity": 20.6},
      {"smiles": "CN(C)C(=O)N1CCN(c2nc(-c3ccccc3)cs2)CC1", "activity": 43.7},
      {"smiles": "COc1ccc(NC(=O)c2ccc(C)cc2)cc1", "activity": 66.1},
      {"smiles": "CCCC(=O)OCCNc1cc(Sc2nccn2C)c2nonc2c1[N+](=O)[O-]", "activity": 35.8},
      {"smiles": "CC(C)CC(=O)Nc1ccc(-c2cn3ccsc3n2)cc1", "activity": 85.2},
      {"smiles": "N/C(=N\\OC(=O)c1ccc(Cl)cc1)c1ccn[nH]1", "activity": 94.7},
      {"smiles": "O=C(NC1CCCCC1)C(c1cccnc1)N(C(=O)CCl)c1ccc(F)cc1", "note": "(stereo not given)", "activity": 99.2},
      {"smiles": "Nc1nc(N)c2c(ccc3nccc32)[nH]1", "activity": 73.3},
      {"smiles": "CC(C)c1ccc(/C=C/C(=O)Nc2nncs2)cc1", "activity": 57.7},
      {"smiles": "CCc1c(C)[nH]c2c(C)cccc2c1=O", "activity": 56.4},
      {"smiles": "Cc1ccnc(NC(=O)c2ccc3c(c2)OCO3)c1", "activity": 82.5},
      {"smiles": "O=C(CCl)N=c1sccn1Cc1ccccc1Cl", "activity": 99.6},
      {"smiles": "O=c1c2[nH]c3ccc(F)cc3c2ncn1C1CCCCC1", "activity": 59.1},
      {"smiles": "O=C(N/N=C/c1cccc(NC(=O)c2ccc(Cl)cc2)c1)c1ccc(O)cc1", "activity": 58.4},
      {"smiles": "CNC(=S)N1N=C(c2ccccc2)CC1c1ccc(Br)cc1", "note": "(stereo not given)", "activity": -12.4},
      {"smiles": "Cc1cc(-c2nc3cc(F)ccc3s2)ccc1N", "activity": 74.5},
      {"smiles": "Cc1ccccc1C(=O)N1CCN(c2ccc(NC(=O)c3ccc([N+](=O)[O-])o3)cc2)CC1", "activity": 86},
      {"smiles": "Cc1nc2c(-c3ccccc3)cnn2c(N)c1-c1ccccc1", "activity": 92.6},
      {"smiles": "CCOc1ccc2nc(NC(=O)c3ccco3)sc2c1", "activity": 74.4},
      {"smiles": "CCC1=NN(C(=O)c2cccc(Br)c2)C(O)(c2ccc(Br)cc2)C1", "note": "(stereo not given)", "activity": 19.9},
      {"smiles": "CCCOc1ccc(-c2nc(N3CCN(C)CC3)c3ccccc3n2)cc1", "activity": 71},
      {"smiles": "O=C(Nc1c(Cl)cc2c(c1Cl)Cc1cc([N+](=O)[O-])ccc1-2)C(Cl)Cl", "activity": 89.3}
    ]},
    {"test_system": "not listed separately", "assay": "caspase-8 TRAIL sensitization, hit retest, confirmation, cell-based, NB7+caspase-8, with/without TRAIL, luminescence panel (AID 651596)", "conditions": "NB7 neuroblastoma + caspase-8, without TRAIL, luminescence viability, without TRAIL, mean of runs, at 10 µM", "units": {"activity": "%"}, "values": [
      {"smiles": "Oc1ccc(-c2nnc(SCC3CCCCC3)o2)cc1", "activity": 84.3},
      {"smiles": "CCN(CC)CCn1c2c(c(SCC(=O)Nc3nc4ccc(C)cc4s3)nc1=O)CCC2", "activity": 21.6},
      {"smiles": "COc1cc2c3nnc(-c4ccc(F)cc4)c-3cn(Cc3ccc(C)cc3)c2cc1OC", "activity": 60.6},
      {"smiles": "COc1cc(SC)ccc1C(=O)NNC(=O)c1cc(C)oc1C", "activity": 70.8},
      {"smiles": "O=C1N(c2ccccc2)CCN1c1ccccc1", "activity": 62.8},
      {"smiles": "Cc1nc2nc(C)n(CCN3CCOCC3)c(=O)c2c(-c2cccc([N+](=O)[O-])c2)c1C(=O)CCCCCCCCCCN1CCC(c2ccccc2)(c2ccccc2)CC1", "activity": 89.9},
      {"smiles": "Cc1ccc(-c2ccccc2NC(=O)CCl)o1", "activity": 64.3},
      {"smiles": "C#CCN(C[C@@H]1[C@@H](OC(=O)NCc2ccccc2F)[C@@H](OC(=O)NCc2ccccc2F)Cn2c(=O)ccc(=O)n21)S(=O)(=O)c1ccc(C)cc1", "activity": 93.6},
      {"smiles": "Cc1ccccc1Nc1nc(N)c2ccccc2n1", "activity": 59.8},
      {"smiles": "O=C(CCl)Nc1ncc(S(=O)(=O)c2ccc([N+](=O)[O-])cc2)s1", "activity": 92.3},
      {"smiles": "Cc1ccc2oc(/N=C(\\N)NC(=O)C3CC3)nc2c1", "activity": 71},
      {"smiles": "CN(Cc1ccccc1)C(=O)c1ccc(Nc2nc(C(N)Cc3ccc(C(F)(F)F)cc3)cs2)nc1", "note": "(stereo not given)", "activity": 98.2},
      {"smiles": "Cc1nc2cc(NC(=O)N3c4ccccc4CC3C)ccc2n1C", "note": "(stereo not given)", "activity": 70.6},
      {"smiles": "FC(F)(F)c1cccc(CC2CN(Cc3ccccc3)Cc3ccccc3N2c2cc(Cl)cc(Cl)c2)c1", "note": "(stereo not given)", "activity": -5.7},
      {"smiles": "Nc1ccccc1C=C1Cc2ccccc2C1=O", "activity": 50},
      {"smiles": "c1csc(-c2nnc(-c3ccc(N4CCOCC4)cc3)o2)c1", "activity": 54.2},
      {"smiles": "Cc1ccc(S(=O)(=O)N2CCCCC2)cc1NC(=O)Cn1ncc(Cl)c(Cl)c1=O", "activity": 99.3},
      {"smiles": "CN=c1scc(C)n1/N=C/c1ccc2c(c1)OCO2", "activity": 42.2},
      {"smiles": "COc1ccccc1NC(=O)Nc1ccc2c(c1)nnn2C", "activity": 7.6},
      {"smiles": "CN(C)C(=O)N1CCN(c2nc(-c3ccccc3)cs2)CC1", "activity": 48.5},
      {"smiles": "COc1ccc(NC(=O)c2ccc(C)cc2)cc1", "activity": 60.3},
      {"smiles": "CCCC(=O)OCCNc1cc(Sc2nccn2C)c2nonc2c1[N+](=O)[O-]", "activity": 97.2},
      {"smiles": "CC(C)CC(=O)Nc1ccc(-c2cn3ccsc3n2)cc1", "activity": 88.2},
      {"smiles": "N/C(=N\\OC(=O)c1ccc(Cl)cc1)c1ccn[nH]1", "activity": 91},
      {"smiles": "O=C(NC1CCCCC1)C(c1cccnc1)N(C(=O)CCl)c1ccc(F)cc1", "note": "(stereo not given)", "activity": 98.8},
      {"smiles": "Nc1nc(N)c2c(ccc3nccc32)[nH]1", "activity": 78.7},
      {"smiles": "CC(C)c1ccc(/C=C/C(=O)Nc2nncs2)cc1", "activity": 66.2},
      {"smiles": "CCc1c(C)[nH]c2c(C)cccc2c1=O", "activity": 64.3},
      {"smiles": "Cc1ccnc(NC(=O)c2ccc3c(c2)OCO3)c1", "activity": 82.9},
      {"smiles": "O=C(CCl)N=c1sccn1Cc1ccccc1Cl", "activity": 98.9},
      {"smiles": "O=c1c2[nH]c3ccc(F)cc3c2ncn1C1CCCCC1", "activity": 49.5},
      {"smiles": "O=C(N/N=C/c1cccc(NC(=O)c2ccc(Cl)cc2)c1)c1ccc(O)cc1", "activity": 42},
      {"smiles": "CNC(=S)N1N=C(c2ccccc2)CC1c1ccc(Br)cc1", "note": "(stereo not given)", "activity": -42.7},
      {"smiles": "Cc1cc(-c2nc3cc(F)ccc3s2)ccc1N", "activity": 68.6},
      {"smiles": "Cc1ccccc1C(=O)N1CCN(c2ccc(NC(=O)c3ccc([N+](=O)[O-])o3)cc2)CC1", "activity": 99.5},
      {"smiles": "Cc1nc2c(-c3ccccc3)cnn2c(N)c1-c1ccccc1", "activity": 90.9},
      {"smiles": "CCOc1ccc2nc(NC(=O)c3ccco3)sc2c1", "activity": 69.8},
      {"smiles": "CCC1=NN(C(=O)c2cccc(Br)c2)C(O)(c2ccc(Br)cc2)C1", "note": "(stereo not given)", "activity": 22.4},
      {"smiles": "CCCOc1ccc(-c2nc(N3CCN(C)CC3)c3ccccc3n2)cc1", "activity": 67.7},
      {"smiles": "O=C(Nc1c(Cl)cc2c(c1Cl)Cc1cc([N+](=O)[O-])ccc1-2)C(Cl)Cl", "activity": 94.9}
    ]}
  ]
}
